A structure can be active in one record and inactive in another. Active and inactive are the calls of the source. How the source made its calls: active means hit-call score of the fitted dose curve at least 0.9, where 1 is the maximum; inactive means score below 0.9.

As usually defined, the AC50 is the concentration giving half of the maximal activity seen.

The test is described as follows: APR_HepG2_MicrotubuleCSK_24hr: Apredica 24-hour HepG2 Assay for Microtubule CSK Stabilty (AID 2282909). The following applies: HepG2 microtubule cytoskeleton imaging, actives raise or lower the signal. The method, then: APR_HepG2_24hr is a cell-based, multiplexed-readout assay that uses HepG2, a human liver cell line, with measurements taken at 24 hours after chemical dosing in a 384-well plate.APR_HepG2_MicrotubuleCSK_24hr is one of 10 assay component(s) measured or calculated from the APR_HepG2_24hr assay. It is designed to make measurements of protein conformation, a form of conformation reporter, as detected with fluorescence intensity signals by HCS Fluorescent Imaging technology.Data from the assay component APR_HepG2_MicrotubuleCSK_24hr was analyzed into 1 assay endpoint. This assay endpoint, APR_HepG2_MicrotubuleCSK_24hr, was analyzed with bidirectional fitting relative to DMSO as the negative control and baseline of activity. Using a type of conformation reporter, measures of protein for gain or loss-of-signal activity can be used to understand the signaling at the cellular-level. Furthermore, this assay endpoint can be referred to as a primary readout, because this assay has produced multiple assay endpoints where this one serves a signaling function. To generalize the intended target to other relatable targets, this assay endpoint is annotated to the cell morphology intended target family, where the subfamily is cell conformation.
Cells were treated with dimethyl sulfoxide (DMSO) as a solvent control at a final concentration of 0.5% v/v or with compounds in DMSO with a resulting final DMSO concentration of 0.5% v/v. Compound treatment was done at concentrations of 0.39, 0.78, 1.56, 3.12, 6.24, 12.5, 25, 50, 100, and 200 uM in duplicate on each plate. Cells were treated with compounds for 1, 24, or 72 hr. Carbonyl […] m-chloro-phenylhydrazone (CCCP) and taxol were used as positive controls for mitochondrial function and cytoskeletal stability, respectively; DMSO served as the negative control for this experiment. Cells were fixed by the direct addition of 50 uL formaldehyde in Hank's Balanced Salt Solution (HBSS) to a final concentration of 3.7%. After incubation in the fixation medium for 30 min at room temperature (293-298 K), cells were rinsed twice with HBSS and treated with cell permeabilization buffer (16 uL of 0.5% Triton X-100) for 10 min at room temperature (293-298 K) before labeling. For mitochondrial membrane potential and mitochondrial measurements, pre-fixed cells were incubated with 50 uL of MitoTracker Red CMXRos (Invitrogen) at a concentration of 250 nM for 30 min before fixation. In the remaining cases, post-fixed cells were labeled by incubation with a multiplexed mixture of primary antibodies in HBSS for 60 min at room temperature (293-298 K) to detect immunoreactivity of c-Jun (1:500), phospho-histone H3 (1:100), phospho-histone H2A.x (1:200), p53 (1:400), alpha-tubulin (1:200) and Hoechst 33342 (2 ug/mL). Cells were labeled for multiplexed imaging on two separate plates: a) Hoechst 33342, MitoTracker Red, phospho-histone H3, and alpha-tubulin, and b) Hoechst 33342, phospho-histone H2A.x, and c-Jun. A final rinse with HBSS (50 uL) was performed before analysis. The primary and secondary antibodies for the proteins were phospho-histone H3 (rabbit anti-phospho-histone H3 and FITC-donkey anti-rabbit IgG), phospho-histone H2A.x (mouse anti-phospho-histone H2A.x and FITC-donkey anti-mouse IgG), c-Jun (rabbit anti-phospho-c-Jun and Cy3-donkey anti-rabbit IgG), p53 (sheep anti-p53 and Cy5-donkey anti-sheep IgG), alpha-tubulin (mouse anti-alpha-tubulin and Cy5-donkey anti-mouse IgG). These antibodies are available as the CellCiphr HepG2 assay kit (Millipore).Digital images of each well were captured using a Cellomics ArrayScan VTI (Thermo Scientific Cellomics) (0.8 NA objective, 0.63x optical coupler, and XF-93 filter set) at 20x magnification. The images were acquired using the autofocus feature of the ArrayScan instrument, which entails the following steps. First, the camera focuses on channel 1 (Hoechst 33342), where nuclei are identified. Second, a Z offset of 1 um is used for capturing mitochondria (MitoTracker Red). […]
With `CCSC(=O)N(CC(C)C)CC(C)C`, the molecule was called inactive.
Consider `O=C(O)c1ccccc1`, for which the result was inactive.
As to `CC(=O)[C@H]1CC[C@H]2[C@@H]3CCC4=CC(=O)CC[C@]4(C)[C@H]3CC[C@]12C`, the concentration at half-maximal activity (AC50) was 104 µM (active).
With `CCCCC(CC)COC(=O)c1ccccc1C(=O)O` (stereo not given), the call was inactive.
Still for that read-out and setting: the result for `COC(=O)c1ccccc1C(=O)O` reads “inactive”; that for `CCOC(=O)C(C)Oc1ccc(Oc2cnc3cc(Cl)ccc3n2)cc1` (stereo not given), “inactive”; that for `COC(=O)c1cccc(C)c1S(=O)(=O)NC(=O)Nc1nc(OCC(F)(F)F)nc(N(C)C)n1`, “inactive”.
Consider `N#CSCSc1nc2ccccc2s1`, for which the result was inactive.
Take `N[C@@H](Cc1cc(I)c(Oc2ccc(O)c(I)c2)c(I)c1)C(=O)O`: the molecule was called inactive.
Take `COCCO`: the outcome was inactive.
For `CCCOC(=O)NCCCN(C)C`, the result was inactive.
As for `CCOC(=O)[C@H](C)Oc1ccc(Oc2nc3ccc(Cl)cc3o2)cc1`, the outcome was inactive.
Consider `COC(=O)c1c(Cl)nn(C)c1S(=O)(=O)NC(=O)Nc1nc(OC)cc(OC)n1`, for which the result was inactive.
For the molecule `COc1c(Cl)ccc(Cl)c1C(=O)O`, the molecule was called inactive.
On to `O=C(c1ccc(O)cc1O)c1ccc(O)cc1O`, for which the result was inactive.
Regarding `C#C[C@]1(O)CC[C@H]2[C@@H]3CCC4=CC(=O)CC[C@@H]4[C@H]3CC[C@@]21CC`, the result was inactive.
For `Cc1nn(C)c(Oc2ccccc2)c1C=NOCc1ccc(C(=O)OC(C)(C)C)cc1`, the molecule was called inactive.
Consider `CCCN(CCC)C(=O)SCC`, for which the result was inactive.
Regarding `CC(C)(c1ccc(O)cc1)c1ccc(O)cc1`, the molecule was called inactive and the AC50 was 103 µM (active).
With `COC(=O)CSc1cc(N=c2sc(=O)n3n2CCCC3)c(F)cc1Cl`, the molecule was classed as inactive.
In the case of `CC(C)(C)[C@@H](O)[C@@H](Cc1ccc(Cl)cc1)n1cncn1`, the outcome was inactive.
Same read-out and setting: the result for `CCOC(=O)C(C)Oc1ccc(Oc2nc3ccc(Cl)cc3o2)cc1` (stereo not given) reads “inactive”.
With `CSC(=O)c1cccc2nnsc12`, the outcome was inactive.
Turning to `C#CCOC(=O)[C@@H](C)Oc1ccc(Oc2ncc(Cl)cc2F)cc1`, the molecule was classed as inactive.
For the molecule `S=C([S-])NCCNC(=S)[S-].[Mn+2]`, the outcome was inactive.
For `CCC(O)=C1C(=O)CC(C(=O)O)CC1=O` (stereo not given), the molecule was called inactive.
Consider `CCCCCOC(=O)COc1cc(N2C(=O)C3=C(CCCC3)C2=O)c(F)cc1Cl`, for which the outcome was inactive.
On the same count and under the same terms, the entry for `C=CCOC(Cn1ccnc1)c1ccc(Cl)cc1Cl` (stereo not given) is “inactive”; for `OB(O)O` it is “inactive”.
With `O=C(Nc1ccc([N+](=O)[O-])cc1Cl)c1cc(Cl)ccc1O`, the concentration at half-maximal activity (AC50) is 0.672 µM (active).
As to `CCCCOC(=O)[C@@H](C)Oc1ccc(Oc2ccc(C(F)(F)F)cn2)cc1`, the molecule was classed as inactive.
Consider `S=C(S)NCCNC(=S)S.[Mn+2].[S-]C([S-])=NCCN=C([S-])[S-].[Zn+2]`, for which the molecule was called inactive.
Same read-out and setting: the result for `COc1nc(C)nc(NC(=O)NS(=O)(=O)c2ccccc2OCCCl)n1` reads “inactive”.
With `O=C(c1ccccc1)C1CCCCC1`, the outcome was inactive.
Take `CC(=O)S[C@@H]1CC2=CC(=O)CC[C@]2(C)[C@H]2CC[C@@]3(C)[C@@H](CC[C@@]34CCC(=O)O4)[C@H]12`: the outcome was inactive.
Consider `CCNc1nc(N)nc(Cl)n1`, for which the molecule was called inactive.
Turning to `CCCCC(CC)CN1C(=O)C2C3C=CC(C3)C2C1=O` (stereo not given), the AC50 was 72.3 µM (active).
In the case of `CCC(C)OC(=O)N1CCCCC1CCO` (stereo not given), the outcome was inactive.
`C[C@]12C[C@H](O)[C@H]3[C@@H](CCC4=CC(=O)CC[C@@]43C)[C@@H]1CC[C@@H]2C(=O)CO`: the molecule was called inactive.

Source of the values: PubChem BioAssay (EPA / NIEHS).
